The results in this text go back to PubChem BioAssay AID1981 (Southern Research Specialized Biocontainment Screening …, 2009).

Each structure is given as a SMILES string. Hit rate of the full screen: of about 2,200 compounds, about 480 (22%) were called active. The rule behind the calls is not given here. Not all results are given here. Potency and affinity values are given separately.

The test in a line: S. Typhimurium GFP fluorescence modified counterscreen for PhoP regulon inhibitor project dose response (AID 1981).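 Note: 0% = induced DMSO wells and 100% = uninduced wells.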 The conditions noted are these: 4 h; series mostly up to 150 µM; inhibition: at the top concentration. For orientation: A counterscreen serves to expose hits that act by an unwanted route or on another target.
As usually defined, the inhibition is the change of the read-out against control, counted positive when it falls. For the molecule `CC(C)Nc1cc(C(F)(F)F)nc(-c2ccccn2)n1`, the “inhibition” value is -21.8% (inactive).

As for `O=C1c2ccccc2C(=O)N1Cc1nc(-c2ccccn2)no1`, the “inhibition” value was -13.3% (inactive). The value for `N#Cc1ccc(N=c2ssnc2Cl)cc1` was 8.15% (inactive). As to `CC(C)CCNC(=O)C(c1ccco1)N(Cc1ccc(F)cc1)C(=O)c1snc(C(N)=O)c1N` (configuration not stated), the “inhibition” value is -5.54% (inactive).

Take `COc1cc(C2C(C(=O)c3ccc(C)o3)=C(O)C(=O)N2CCc2ccccc2)ccc1O` (configuration not stated): the “inhibition” value is 11.2% (inactive). The same measure for `CCOC(=O)c1c(NC(=O)Nc2ccc(C)cc2)sc2c1CCN(C)C2`: -0.83% (inactive); for `CC(C)(C)C1CCc2c(sc(NC(=O)c3cccs3)c2C(=O)N2CCCCC2)C1` (configuration not stated): 8.2% (inactive). As to `NC(=O)c1c(NC(=O)CN2C(=O)CCC2=O)sc2c1CCCCC2`, the “inhibition” value is -16.9% (inactive). The same measure for `O=[N+]([O-])c1ccc(-n2nnnc2-c2ccccc2)c([N+](=O)[O-])c1`: 14.8% (inactive).

Consider `CN(C)C(CNC(=O)Nc1cccc(Cl)c1)c1cccnc1` (configuration not stated), for which the “inhibition” value is 3.94% (inactive). `Cc1cc2c(c(=O)n1C)C(Cc1ccccc1)C(C#N)=C(N)O2` (configuration not stated): the “inhibition” value was -7.35% (inactive). The same measure for `OC1(c2cccc(C(F)(F)F)c2)CCN(c2ncnc3c2[nH]c2ccccc23)CC1`: 3.4% (inactive); for `COc1ccc2c(c1)CC/C(=C\Nc1ccc3c(c1)OCO3)C2=O`: -7% (inactive).

Regarding `COc1ccc(C2C=C(c3ccc(Cl)cc3)Nc3nc(NC(C)=O)nn32)cc1` (configuration not stated), the “inhibition” value is -1.96% (inactive). The same measure for `CCCSc1ncc(Cl)c(C(=O)Nc2ccc(S(=O)(=O)N3CC(C)OC(C)C3)cc2)n1` (configuration not stated): -15.2% (inactive); for `O=C(NC1CC1)C1=NOC(CNc2ncc(C(F)(F)F)cc2Cl)C1` (configuration not stated): -16% (inactive). The same measure for `O=C(NCc1cccnc1)c1cc2ccccc2oc1=O`: -21.1% (inactive); for `CC(=O)N1N=C(c2ccco2)CC1c1ccc(Br)cc1` (configuration not stated): 22.8% (inactive); for `O=C1NC(=O)C(=C2CCCCCC2)S1`: 16% (inactive). In the case of `Cc1ccc(-c2csc(N=C(N)N)n2)cc1`, the “inhibition” value was 31.5% (inactive).

With `Clc1ccc(OCCN2CCN(c3ncnc4sccc34)CC2)cc1`, the “inhibition” value was -10.9% (inactive). The same measure for `c1ccc(OCCCN2CCCC2)cc1`: -12.3% (inactive). The value for `COc1ccc(Br)cc1C(=O)NCc1cccnc1` was -7.4% (inactive); that for `Clc1ccccc1OCCn1ccnc1` was -5.79% (inactive). The value for `NC(=O)N1OCC2COc3ccc4ccccc4c3C21` (configuration not stated) was -6.03% (inactive). As to `Cc1ccccc1CS(=O)(=O)c1snnc1C`, the “inhibition” value was -7.82% (inactive). The value for `O=C(CNC(=O)c1ccco1)OCC(=O)c1ccc2c(c1)CCCC2` was 6.72% (inactive).

Turning to `Fc1ccc(-c2n[nH]c(=S)n2/N=C/c2c[nH]c3ccccc23)cc1`, the “inhibition” value was -21.6% (inactive). The value for `Cc1cc(=O)[nH]c(N/N=C/c2c[nH]c3ccccc23)n1` was -13.5% (inactive); that for `CSc1ccc(C(=O)/C=C/c2ccc(N)cc2)cc1` was 1.48% (inactive). The same measure for `O=C(O)C1CCCN1S(=O)(=O)c1ccc2[nH]c(=O)c(=O)[nH]c2c1` (configuration not stated): 1.08% (inactive). The value for `Cc1cc(C)c(C#N)c(SCc2cn3ccccc3n2)n1` was -6.87% (inactive).
